Screening data as filed in PubChem BioAssay.
An excerpt weighted towards active compounds, which were near 5.6% of everything screened.
PKM2 act: activators of human pyruvate kinase M2. P14618. purified PKM2, Kinase-Glo ATP luminescence, activation; response scale: 0% is enzyme alone, no compound. Potency, µM (titrated, usually from 57.5 µM), most hits filed as activators. 0.34% of 260,000 active. AID 1631; also: nearly all actives have a fitted effect of over 55% in size
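ATP formation by purified human PK-M2, quantified via coupled luciferase luminescence after 1 h at room temperature with 0.1 mM ADP and 0.5 mM PEP final.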
VP16 counter: counter-screen for ROR gamma inhibitors: Gal4-VP16 reporter. Drosophila S2 Gal4-VP16 UAS-luciferase, luminescence, 20 h. Potency, µM (highest dose often 53.6 µM), usual class: inhibitors. 3.5% of 310,000 active;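 also: Gal4-VP16 expression switched on by copper sulfate through the metallothionein promoter; nearly all actives have a fitted effect of over 50% in size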
RORgamma inh: ROR gamma (mouse) transcription inhibition. P51450. Drosophila S2 Gal4-RORgamma UAS-luciferase reporter, 20 h. Potency, µM (doses to about 53.6 µM), actives largely listed as inhibitors. 5.4% of 310,000 active; also: nearly all actives have a fitted effect of over 60% in size
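Drosophila Schneider cells stably carrying a metallothionein-driven Gal4 DBD–ROR gamma fusion and a UAS-Photinus luciferase reporter were exposed to compound for 1 hr, then induced with copper sulfate (700 uM final) for 20 hr at ambient temperature before luminescence reading.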
Six1-Eya2 inh: blocks human Six1 binding to Eya2; Q15475+O00167; AlphaScreen GST-Six1/His-Eya2 binding, biochemical; hits give low values; activity change, % (test concentration not listed); 0.56% of 360,000 active; AID 651725; in the data active = activity change below about -65%; inconclusive = mostly about -30% to -63%
Target sequence (O00167 whole entry, looked up): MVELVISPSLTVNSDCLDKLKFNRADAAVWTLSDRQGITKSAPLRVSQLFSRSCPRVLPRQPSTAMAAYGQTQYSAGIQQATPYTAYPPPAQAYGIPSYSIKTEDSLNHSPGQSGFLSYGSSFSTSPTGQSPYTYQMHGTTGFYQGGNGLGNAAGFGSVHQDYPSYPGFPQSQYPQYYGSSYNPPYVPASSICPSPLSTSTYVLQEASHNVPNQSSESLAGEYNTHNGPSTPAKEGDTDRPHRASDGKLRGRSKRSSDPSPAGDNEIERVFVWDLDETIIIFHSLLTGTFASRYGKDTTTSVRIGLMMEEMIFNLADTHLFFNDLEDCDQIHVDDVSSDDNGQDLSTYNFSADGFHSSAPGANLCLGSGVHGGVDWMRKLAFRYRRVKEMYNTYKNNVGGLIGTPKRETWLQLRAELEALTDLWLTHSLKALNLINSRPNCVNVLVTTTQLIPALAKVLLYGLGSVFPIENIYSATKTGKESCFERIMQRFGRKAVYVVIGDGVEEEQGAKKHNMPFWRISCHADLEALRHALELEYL
Target sequence (Q15475 whole entry, looked up): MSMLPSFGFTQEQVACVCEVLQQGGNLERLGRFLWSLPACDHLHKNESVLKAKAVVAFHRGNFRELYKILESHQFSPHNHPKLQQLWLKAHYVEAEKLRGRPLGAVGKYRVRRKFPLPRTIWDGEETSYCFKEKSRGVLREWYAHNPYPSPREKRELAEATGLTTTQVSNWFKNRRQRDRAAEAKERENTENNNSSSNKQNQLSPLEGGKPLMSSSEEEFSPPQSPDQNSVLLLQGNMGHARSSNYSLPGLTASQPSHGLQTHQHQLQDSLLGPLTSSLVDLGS
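Homogeneous AlphaScreen proximity assay pairing GST-Six1 with His-tagged Eya2 (added as 5X mix: 250 nM and 500 nM) in 50 mM Tris pH 8.0, 300 mM NaCl, 1 mM TCEP. Glutathione donor and nickel acceptor beads; 1 h, 37 °C, dark.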
CtBP-E1A blk: CtBP/E1A binding inhibition | AlphaScreen GST-E1A/His-CtBP binding, 1536-well; hits give low values | activity change, % (concentration not given with the values) | AID 651724 | 0.49% of 340,000 active; in the data active = activity change below about -65%; inconclusive = mostly about -30% to -63%
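Protein mix (5X: 125 nM each GST-E1A, His-CtBP) was incubated with pinned compound 2 h at 37 deg C in dark, in 50 mM Tris pH 8.0 buffer with 300 mM NaCl. Glutathione donor and nickel acceptor beads followed; AlphaScreen signal read after 1 h.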
Hits are given with their value; n = inactive; u = inconclusive; x = no result given; [ ] = dose if it differs, or a comment. Unless noted, calls follow the shape of the dose curve; as a rule, active = well fitted curve in the direction sought with a large enough effect; inconclusive = small, poorly fitted or top-dose-only effect, or another doubt; inactive = no such curve, though single readings can be large; an effect the other way counts as inactive or inconclusive.

SMILES	PKM2 act	VP16 counter	RORgamma inh	Six1-Eya2 inh	CtBP-E1A blk
COc1ccc(CCNc2cc(=O)[nH]c(N)n2)cc1	n	n	n	-69.2	-80.1
CCOC(=O)c1c(-c2cccc([N+](=O)[O-])c2)csc1NC(=O)C1CCCCC1	n	10µM	u	n	n
Cc1cc(C)c2[nH]c(O)c(N=NC(=S)NCC3CCCO3)c2c1 (stereo not drawn)	n	7.1µM	5µM	n	n
O=C(NC1CCCCC1)N1CCNCC1	n	n	7.94µM	n	n
COc1ccccc1C(=O)NCCC(=O)NCC(c1ccccc1)N(C)C (stereo not drawn)	n	n	11µM	n	n
COc1ccccc1NS(=O)(=O)c1c(C)[nH]c(C)c1C(=O)N1CCCC1	x	n	n	n	n
COc1ccccc1N1CCN(C(=O)CSc2nc(C)c(Cc3ccccc3)c(=O)[nH]2)CC1	12.6µM	n	u	n	n
CC1CCN(C(=O)Cn2c(=O)oc3cc(S(=O)(=O)N4CCCCC4)ccc32)CC1	x	n	n	n	x
CCN(CC)CCn1c(NCc2cccc(OC)c2)nc2ccccc21	n	n	5.62µM	n	n
Cn1ccnc1SCC(=O)c1ccc2ccccc2c1	n	u	11.2µM	n	n
O=C(/C=C/c1ccco1)NC(=S)Nc1cccc(-c2nc3ccccc3o2)c1	n	12.6µM	2.24µM	n	n
Cc1nn2cnnc2c(C)c1Cc1ccc(Cl)cc1	x	n	n	n	x
Cc1ccccc1NC(=O)CSc1nc2ccccc2c(=O)n1C	n	11.2µM	u	n	n
Cc1ccc(Cn2c(C3CCCN3c3nc(C)cs3)nc3cc(C(F)(F)F)ccc32)cc1 (stereo not drawn)	n	u	3.5µM	n	n
C[C@]12C(=O)N(c3ccc(Br)cc3)C(=O)N1[C@H]1c3ccccc3OC[C@@H]1[C@H]2c1ccccc1	x	x	x	n	n
CCc1cccc(CC)c1NC(=S)Nc1ccccc1	n	u	13µM	n	n
CCOC(=O)c1ccc(NC(=S)N2CCSC2c2ccc(Cl)cc2)cc1 (stereo not drawn)	n	u	14.1µM	n	n
CC(C)c1ccc(NC(=O)CCCN2C(=S)NC(C)(C)CC2C)cc1 (stereo not drawn)	n	n	n	n	n
CN(C(=O)COc1ncnc2sccc12)C1CCCCC1	x	x	x	n	n
Cc1cccc(NC(=O)CNC(=O)CN2C(=O)NC3(CCc4ccccc43)C2=O)c1C (stereo not drawn)	x	x	x	n	n
CC(C)NC(=O)COc1nncc2ccccc12	n	n	n	n	n
CCCC(=O)NC(c1ccccc1Cl)c1c(O)ccc2ccccc12 (stereo not drawn)	n	n	n[10 µM]	n	n
CCN=C1S/C(=C\c2ccc(Sc3ccc(Cl)cc3)o2)C(=O)N1CC	n	n	n	n	n
O=C(Nc1ccc(C(F)(F)F)cc1)C1=NN(C2CCS(=O)(=O)C2)C(=O)CC1 (stereo not drawn)	x	x	x	n	x
C/C(=N\NC(=O)CSCc1ccc([N+](=O)[O-])cc1)c1ccccc1	n	n	u	n	n
SMILES	PKM2 act	VP16 counter	RORgamma inh	Six1-Eya2 inh	CtBP-E1A blk
Cn1ncc([N+](=O)[O-])c1C(=O)Nc1nc2ccccc2n1CCN1CCCCC1	n	u	3.5µM	n	u
Cc1cc(C)n2nc(SCc3cc(=O)oc4cc(C)c(C)cc34)nc2n1	n	n	n	x	x
Cc1csc(NC(=O)CSc2nnc(-c3cc(C)on3)o2)n1	n	14µM	14µM	n	x
COc1ccc(C(=O)CC(c2ccccc2)S(=O)(=O)c2ccc(C)cc2)cc1 (stereo not drawn)	n	n	n	x	x
CC(=O)Nc1cccc(-c2ccnc3c2CC(C(=O)NCc2ccc(N(C)C)cc2)O3)c1 (stereo not drawn)	x	x	x	n	n
CCc1csc(CCNC(=O)C2CCC(=O)N(Cc3cccc(C(F)(F)F)c3)C2)n1 (stereo not drawn)	n	n	n	n	n
O=C(NCc1cccnc1)/C(=C/c1ccc(-c2ccc(Cl)cc2)o1)S(=O)(=O)c1ccccc1	n	20µM	u	n	n
N#CCCn1c(=O)cnc2cnc(Nc3ccccc3)nc21	x	n	u	x	x
Cc1cc(C)cc(NC(=O)CCN2CCCC2)c1	n	n	n	n	x
CC(C)c1ccc(NC(=O)CCNC(=O)N2CC(=O)Nc3ccccc32)cc1	x	n	n	n	n
CCc1ccc(-c2cc(C(=O)N/N=C/c3c[nH]c4ccccc34)[nH]n2)cc1	n	13µM	11µM	n	n
COc1cc(NC(=O)c2cc(OC)c(OC)c(OC)c2)cc(-n2cnnn2)c1	n	n	n	n	n
O=C(CC12CC3CC(CC(C3)C1)C2)N/N=C\c1ccc[nH]1	n	15.8µM	7.94µM	n	n
CCOc1ccc(NS(=O)(=O)c2cc3c4c(c2)C(C)C(=O)N4CCC3)cc1 (stereo not drawn)	x	n	n	n	n
O=C1C=Cc2ccccc2/C1=C/c1[nH]c(=O)[nH]c1O	n	u	6.3µM	n	x
O=C(CSc1nc(N2CCOCC2)nc(N2CCOCC2)n1)Nc1ccccc1F	n	n	n	n	n
CC(C)c1ccccc1NC(=O)C1CC(=O)N(C2CCCC2)C1 (stereo not drawn)	n	x	x	n	n
CO/N=C/c1ccc(N2CCN(C(=O)c3ccc(F)cc3)CC2)c([N+](=O)[O-])c1	n	8.9µM	u	n	n
Cc1cc(C)cc(N2C(=O)CC(Sc3nnnn3-c3ccccc3)C2=O)c1 (stereo not drawn)	n	7.1µM	u	n	n
CCc1nnc(NC(=O)c2cc(S(=O)(=O)N3CCN(c4ccccc4)CC3)ccc2Cl)s1	n	n	n	n	n
COc1cc(NS(=O)(=O)c2c(C(=O)N3CCOCC3)c(C)n(C)c2C)cc(OC)c1OC	x	n	n	n	n
O=C(OCc1nnc(-c2ccccc2)o1)C1CC(=O)N(Cc2ccco2)C1 (stereo not drawn)	n	n	n	n	n
CCC(CC(C)(C)O)C(=O)NNC(=S)Nc1ccccc1 (stereo not drawn)	n	n	n	n	n
Cc1ccc2nc(-c3cc(-c4ccccc4)no3)cn2c1	n	3.98µM	1.41µM	n	n
COc1ccc(/C=C(/C(=O)c2cccs2)N2C=CC=CC2=C(C#N)C#N)cc1	n	2.82µM	2.24µM	n	x
CCOc1ccccc1NC(=O)c1ccc2nc[nH]c2c1	n	n	n	n	n
C=CCCC(=O)Nc1nc(C)c(-c2csc(Nc3cccc(OC)c3)n2)s1	n	u	u	n	n
COc1cccc(Nc2nc(-c3sc(NC(=O)CC(C)C)nc3C)cs2)c1	n	17.8µM	u	n	n
COc1ccc(NS(=O)(=O)c2cc(NC(=O)c3ccc(C)o3)ccc2N2CCCCC2)cc1	n	4.47µM	6.31µM	n	n
Cc1cc(=O)[nH]c(NN=Cc2cc(Br)ccc2O)n1	x	x	x	-89	-94
